Reference: PubChem BioAssay (NCATS)
Inconclusive results are not listed. Activity calls are given as the source filed them. Calls come from the whole dose curve; as a rule, active = well fitted inhibition curve with a large enough effect; inconclusive = small, poorly fitted or top-dose-only effect; inactive = flat fitted curve, though single readings scatter.

Experiments:
Test in all cases: qHTS profiling for inhibitors of Plasmodium falciparum proliferation (AID 504749); note: nearly all actives have a fitted effect of over 60% in size
Settings in all cases: P. falciparum in erythrocytes, SYBR Green DNA, 72 h; series mostly up to 28.7 µM
CP247 = tested on: CP247
Method in brief: (§1)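 In a 72 h erythrocytic culture (37 C, humidified, 5% CO2) at 2.5% hematocrit and 0.3% starting parasitemia, compounds were tested; SYBR Green I in detergent lysis buffer stained parasite DNA overnight.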

CP250 = tested on: CP250
Method in brief: as §1

CP252 = tested on: CP252
Method in brief: as §1

CP256 = tested on: CP256
Method in brief: as §1

CP260 = tested on: CP260
Method in brief: as §1

CP262 = tested on: CP262
Method in brief: as §1

CP265 = tested on: CP265
Method in brief: as §1

CP268 = tested on: CP268
Method in brief: as §1

CP269 = tested on: CP269
Method in brief: as §1

CP286 = tested on: CP286
Method in brief: as §1

CP291 = tested on: CP291
Method in brief: as §1

CP297 = tested on: CP297
Method in brief: as §1

CP305 = tested on: CP305
Method in brief: as §1

CP315 = tested on: CP315
Method in brief: as §1

CP325 = tested on: CP325
Method in brief: as §1

CP329 = tested on: CP329
Method in brief: as §1

CP335 = tested on: CP335
Method in brief: as §1

DFO2036 = tested on: DFO2036
Method in brief: as §1

DIV14 = tested on: DIV14
Method in brief: as §1

CP266 = tested on: CP266
Method in brief: as §1

Measured: Potency
Potency is the fitted concentration of half-maximal effect.

CC(=O)Nc1ccc(OC(=O)c2ccccc2OC(C)=O)cc1
inactive: CP247 | CP250 | CP252 | CP256 | CP260 | CP262 | CP265 | CP268 | CP269 | CP286 | CP291 | CP297 | CP305 | CP315 | CP325 | CP329 | CP335 | DFO2036 | DIV14

C#C[C@]1(O)CC[C@H]2[C@@H]3CCC4=Cc5oncc5C[C@]4(C)[C@H]3CC[C@@]21C
inactive: CP247 | CP250 | CP252 | CP256 | CP260 | CP262 | CP265 | CP266 | CP268 | CP269 | CP286 | CP291 | CP305 | CP315 | CP325 | CP329 | CP335 | DFO2036 | DIV14

CC(C)Cc1ccc(CC(=O)O)cc1
inactive: CP247 | CP250 | CP252 | CP256 | CP260 | CP262 | CP265 | CP266 | CP268 | CP269 | CP286 | CP291 | CP297 | CP305 | CP325 | CP329 | CP335 | DFO2036 | DIV14

Cc1ccc(S(=O)(=O)NC(=O)NC2CCCC2)cc1
inactive: CP247 | CP250 | CP252 | CP256 | CP260 | CP262 | CP265 | CP268 | CP269 | CP286 | CP291 | CP305 | CP315 | CP325 | CP329 | CP335 | DFO2036 | DIV14

C#C[C@]1(O)CC[C@H]2[C@@H]3CCc4cc(OC)ccc4[C@H]3CC[C@@]21C
inactive: CP247 | CP250 | CP252 | CP256 | CP260 | CP262 | CP265 | CP266 | CP268 | CP269 | CP286 | CP291 | CP297 | CP305 | CP315 | CP325 | CP329 | CP335 | DFO2036 | DIV14

C#C[C@]1(OC(C)=O)CC[C@H]2[C@@H]3CCC4=C/C(=N/O)CC[C@@H]4[C@H]3CC[C@@]21CC
inactive: CP247 | CP250 | CP252 | CP256 | CP260 | CP262 | CP265 | CP266 | CP268 | CP269 | CP286 | CP291 | CP297 | CP305 | CP315 | CP325 | CP329 | DFO2036

O=C(Nc1ncc([N+](=O)[O-])s1)c1cccs1
inactive: CP247 | CP250 | CP252 | CP256 | CP260 | CP262 | CP265 | CP268 | CP269 | CP286 | CP291 | CP297 | CP305 | CP315 | CP325 | CP329 | CP335 | DFO2036 | DIV14

O=C(O)CCC(=O)Nc1ccc(S(=O)(=O)Nc2nccs2)cc1
inactive: CP247 | CP250 | CP252 | CP256 | CP260 | CP262 | CP265 | CP266 | CP268 | CP269 | CP286 | CP291 | CP297 | CP305 | CP315 | CP329 | CP335 | DFO2036 | DIV14

NS(=O)(=O)c1cc(C(=O)O)cc(N2CCCC2)c1Oc1ccccc1
inactive: CP247 | CP250 | CP252 | CP256 | CP260 | CP262 | CP265 | CP268 | CP269 | CP286 | CP291 | CP297 | CP305 | CP315 | CP325 | CP329 | CP335 | DFO2036 | DIV14

CCCCCCCCOc1ccc(C(=O)c2ccccc2)c(O)c1
inactive: CP247 | CP250 | CP252 | CP256 | CP260 | CP262 | CP265 | CP268 | CP269 | CP286 | CP291 | CP297 | CP305 | CP315 | CP325 | CP329 | CP335 | DFO2036 | DIV14

OC[C@H]1O[C@@H]2O[C@H]3[C@H](O)[C@@H](O)[C@@H](O[C@H]4[C@H](O)[C@@H](O)[C@@H](O[C@H]5[C@H](O)[C@@H](O)[C@@H](O[C@H]6[C@H](O)[C@@H](O)[C@@H](O[C@H]7[C@H](O)[C@@H](O)[C@@H](O[C@H]8[C@H](O)[C@@H](O)[C@@H](O[C@H]1[C@H](O)[C@H]2O)O[C@@H]8CO)O[C@@H]7CO)O[C@@H]6CO)O[C@@H]5CO)O[C@@H]4CO)O[C@@H]3CO
inactive: CP247 | CP250 | CP252 | CP256 | CP260 | CP262 | CP265 | CP266 | CP268 | CP269 | CP286 | CP291 | CP305 | CP315 | CP325 | CP329 | CP335 | DFO2036 | DIV14

O=C(Nc1cccc(C2=NCCN2)c1)Nc1cccc(C2=NCCN2)c1
active: CP247 2.82 µM | CP250 3.55 µM | CP252 3.16 µM | CP256 0.708 µM | CP260 2.51 µM | CP262 4.78 µM | CP268 15.1 µM | CP269 12 µM | CP286 2 µM | CP291 15.1 µM | CP297 13.5 µM | CP305 7.57 µM | CP315 16.9 µM | CP329 13.5 µM | CP335 12 µM | DFO2036 1.78 µM | DIV14 3.01 µM

CCOc1ccc(NC(C)=O)cc1
inactive: CP247 | CP250 | CP252 | CP256 | CP260 | CP262 | CP265 | CP266 | CP268 | CP269 | CP286 | CP291 | CP297 | CP305 | CP315 | CP325 | CP329 | DFO2036 | DIV14

COc1ccc(CN(CCN(C)C)c2ncccn2)cc1
inactive: CP247 | CP250 | CP252 | CP256 | CP260 | CP262 | CP265 | CP268 | CP269 | CP286 | CP291 | CP297 | CP305 | CP315 | CP325 | CP329 | CP335 | DFO2036 | DIV14

CNCCc1ccccn1
inactive: CP247 | CP250 | CP252 | CP256 | CP260 | CP262 | CP265 | CP266 | CP268 | CP269 | CP286 | CP291 | CP305 | CP315 | CP325 | CP329 | CP335 | DFO2036 | DIV14

Cn1c(=O)c2[nH]c(Br)nc2n(C)c1=O
inactive: CP247 | CP250 | CP252 | CP256 | CP260 | CP262 | CP265 | CP266 | CP268 | CP269 | CP286 | CP291 | CP297 | CP305 | CP315 | CP325 | CP329 | CP335 | DIV14

CN(Cc1ccc(C(C)(C)C)cc1)Cc1cccc2ccccc12
inactive: CP247 | CP250 | CP252 | CP256 | CP260 | CP262 | CP265 | CP266 | CP268 | CP269 | CP291 | CP297 | CP305 | CP315 | CP325 | CP329 | DFO2036

C=CCN1CCc2nc(N)sc2CC1
inactive: CP247 | CP250 | CP252 | CP256 | CP260 | CP262 | CP265 | CP266 | CP268 | CP269 | CP286 | CP291 | CP297 | CP305 | CP315 | CP325 | CP329 | DFO2036 | DIV14

CCN(CC)CCNC(=O)c1cc(Br)c(N)cc1OC
inactive: CP247 | CP250 | CP252 | CP256 | CP260 | CP262 | CP265 | CP266 | CP268 | CP269 | CP286 | CP291 | CP305 | CP315 | CP325 | CP329 | CP335 | DFO2036 | DIV14

CCC(C(=O)OCCOCCN(CC)CC)c1ccccc1 (configuration not stated)
active: CP297 15.1 µM
inactive: CP247 | CP250 | CP252 | CP256 | CP260 | CP262 | CP266 | CP268 | CP269 | CP286 | CP291 | CP305 | CP315 | CP325 | CP329 | DFO2036

COc1ccccc1N1CCN(CCCCNC(=O)c2ccc(-c3ccc(C(C)=O)cc3)cc2)CC1
inactive: CP247 | CP250 | CP252 | CP256 | CP260 | CP262 | CP265 | CP266 | CP268 | CP269 | CP291 | CP297 | CP305 | CP315 | CP325 | CP329 | CP335 | DFO2036 | DIV14

CC(C)=CCOc1ccc(/C=C/C(=O)c2ccc(OCC=C(C)C)cc2OCC(=O)O)cc1
inactive: CP247 | CP250 | CP252 | CP256 | CP260 | CP262 | CP265 | CP266 | CP268 | CP269 | CP286 | CP291 | CP297 | CP305 | CP315 | CP325 | CP329 | DFO2036

C/C=C/C=N/NC(=O)c1ccncc1
inactive: CP247 | CP250 | CP252 | CP256 | CP260 | CP262 | CP265 | CP266 | CP268 | CP269 | CP286 | CP291 | CP305 | CP315 | CP325 | CP329 | CP335 | DFO2036 | DIV14

CC(=O)N[C@@H](CCC(=O)O)C(=O)O
inactive: CP247 | CP250 | CP252 | CP256 | CP260 | CP262 | CP265 | CP266 | CP268 | CP269 | CP286 | CP297 | CP305 | CP315 | CP325 | CP329 | CP335 | DFO2036 | DIV14

CCOC(=O)Nc1ccc2c(c1)N(C(=O)CCN1CCOCC1)c1ccccc1S2
inactive: CP247 | CP250 | CP252 | CP256 | CP260 | CP262 | CP265 | CP266 | CP268 | CP269 | CP286 | CP291 | CP297 | CP305 | CP325 | CP329 | CP335 | DFO2036 | DIV14
